Records with an inconclusive call do not appear. Active and inactive are the calls of the source. Calls follow the shape of the dose curve; as a rule, active = well fitted cell-killing curve with a large enough effect; inconclusive = small, poorly fitted or top-dose-only effect, or effect the other way; inactive = no such curve, though single readings can be large or run the other way.
Assays:
[1] = Quantitative High-Throughput drug screen in 47 multiple myeloma cell lines against the NCATS MIPE library collection: LP1_DSMZ cell viability assay (AID 1918982); also: nearly all actives have a fitted effect of over 35% in size; also: potency is read from the fitted curve at half-maximal effect
Outline: (§1)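 MIPE 4.0 approved/investigational drugs; 500 cells/well; 48 h 37 °C humidified 5% CO2; CTG luminescence readout; DMSO = 100%, media = 0% viability.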

[2] = Quantitative High-Throughput drug screen in 47 multiple myeloma cell lines against the NCATS MIPE library collection: KMS28PE_JCRB cell viability assay (AID 1918983); also: nearly all actives have a fitted effect of over 35% in size; also: potency is read from the fitted curve at half-maximal effect
Outline: as §1

[3] = Quantitative High-Throughput drug screen in 47 multiple myeloma cell lines against the NCATS MIPE library collection: KMS34_JCRB cell viability assay (AID 1918985); also: nearly all actives have a fitted effect of over 40% in size; also: potency is read from the fitted curve at half-maximal effect
Outline: as §1

[4] = Quantitative High-Throughput drug screen in 47 multiple myeloma cell lines against the NCATS MIPE library collection: OCIMY5_PLB cell viability assay (AID 1918988); also: nearly all actives have a fitted effect of over 65% in size; also: potency is read from the fitted curve at half-maximal effect
Outline: as §1

[5] = Quantitative High-Throughput drug screen in 47 multiple myeloma cell lines against the NCATS MIPE library collection: OPM1_PLB cell viability assay (AID 1918989); also: nearly all actives have a fitted effect of over 40% in size; also: potency is read from the fitted curve at half-maximal effect
Outline: as §1

[6] = Quantitative High-Throughput drug screen in 47 multiple myeloma cell lines against the NCATS MIPE library collection: SKMM1_PLB cell viability assay (AID 1919863); conditions: SKMM1 myeloma viability, CellTiter-Glo ATP, 48 h; viability: hits give low values; also: nearly all actives have a fitted effect of over 35% in size; also: potency is read from the fitted curve at half-maximal effect
Outline: as §1

[7] = Quantitative High-Throughput drug screen in 47 multiple myeloma cell lines against the NCATS MIPE library collection: U266_ATCC cell viability assay (AID 1919864); also: nearly all actives have a fitted effect of over 35% in size; also: potency is read from the fitted curve at half-maximal effect
Outline: as §1

[8] = Quantitative High-Throughput drug screen in 47 multiple myeloma cell lines against the NCATS MIPE library collection: XG6_PLB cell viability assay (AID 1919865); also: nearly all actives have a fitted effect of over 40% in size; also: potency is read from the fitted curve at half-maximal effect
Outline: as §1

[9] = Quantitative High-Throughput drug screen in 47 multiple myeloma cell lines against the NCATS MIPE library collection: XG1_PLB cell viability assay (AID 1919866); also: nearly all actives have a fitted effect of over 35% in size; also: potency is read from the fitted curve at half-maximal effect
Outline: as §1

[10] = Quantitative High-Throughput drug screen in 47 multiple myeloma cell lines against the NCATS MIPE library collection: PE2_PLB cell viability assay (AID 1919869); also: nearly all actives have a fitted effect of over 35% in size; also: potency is read from the fitted curve at half-maximal effect
Outline: as §1

[11] = Quantitative High-Throughput drug screen in 47 multiple myeloma cell lines against the NCATS MIPE library collection: PCM6_Riken cell viability assay (AID 1919870); also: nearly all actives have a fitted effect of over 30% in size; also: potency is read from the fitted curve at half-maximal effect
Outline: as §1

[12] = Quantitative High-Throughput drug screen in 47 multiple myeloma cell lines against the NCATS MIPE library collection: RPMI8226_ATCC cell viability assay (AID 1919871); also: nearly all actives have a fitted effect of over 30% in size; also: potency is read from the fitted curve at half-maximal effect
Outline: as §1

[13] = Quantitative High-Throughput drug screen in 47 multiple myeloma cell lines against the NCATS MIPE library collection: OPM2_DSMZ cell viability assay (AID 1919872); also: nearly all actives have a fitted effect of over 30% in size; also: potency is read from the fitted curve at half-maximal effect
Outline: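 We plated 500 myeloma cells per well, pinned in MIPE 4.0 compounds, and incubated for 48 hours at 37C. ATP was then quantified with CellTiter-Glo, with DMSO and media-only wells defining 100% and 0%.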

[14] = Quantitative High-Throughput drug screen in 47 multiple myeloma cell lines against the NCATS MIPE library collection: KMS11_JCRBsus cell viability assay (AID 1919873); also: nearly all actives have a fitted effect of over 50% in size; also: potency is read from the fitted curve at half-maximal effect
Outline: as §1

[15] = Quantitative High-Throughput drug screen in 47 multiple myeloma cell lines against the NCATS MIPE library collection: KMS28BM_JCRB cell viability assay (AID 1919874); also: nearly all actives have a fitted effect of over 35% in size; also: potency is read from the fitted curve at half-maximal effect
Outline: as §1

[16] = Quantitative High-Throughput drug screen in 47 multiple myeloma cell lines against the NCATS MIPE library collection: L363_DSMZ cell viability assay (AID 1918984); also: nearly all actives have a fitted effect of over 40% in size
Outline: as §1

[17] = Quantitative High-Throughput drug screen in 47 multiple myeloma cell lines against the NCATS MIPE library collection: OCIMY7_PLB cell viability assay (AID 1918987); conditions: OCI-MY7 myeloma viability, CellTiter-Glo ATP, 48 h; viability (% of DMSO): at 45.8 µM (top of the series); also: potency is read from the fitted curve at half-maximal effect; nearly all actives have a fitted effect of over 65% in size
Outline: as §1

[18] = Quantitative High-Throughput drug screen in 47 multiple myeloma cell lines against the NCATS MIPE library collection: VP6_DJ cell viability assay (AID 1919867); also: nearly all actives have a fitted effect of over 40% in size; also: potency is read from the fitted curve at half-maximal effect
Outline: as §1

[19] = Quantitative High-Throughput drug screen in 47 multiple myeloma cell lines against the NCATS MIPE library collection: UTMC2_PLB cell viability assay (AID 1919868); conditions: CellTiter-Glo ATP luminescence, 48 h; viability (% of DMSO control): at 45.8 µM (top of the series); also: potency is read from the fitted curve at half-maximal effect; nearly all actives have a fitted effect of over 55% in size
Outline: as §1

CC[C@H](CC[C@@H](C)[C@H]1CC[C@H]2[C@@H]3CC=C4C[C@@H](O)CC[C@]4(C)[C@@H]3CC[C@]12C)C(C)C
inactive: Potency [1] | Potency [2] | Potency [3] | Potency [4] | Potency [5] | viability [6] 106% | Potency [7] | Potency [8] | Potency [9] | Potency [10] | Potency [11] | Potency [12] | Potency [13] | Potency [14] | Potency [15]

Nc1ccn(C2CO[C@H](CO)O2)c(=O)n1 (stereo partly drawn)
inactive: Potency [1] | Potency [2] | Potency [16] | Potency [8] | Potency [9] | Potency [10] | Potency [11] | Potency [12] | Potency [13] | Potency [14] | Potency [15]

c1cncc(CN2CCC(n3ncc4c(N5CCOCC5)nc(-c5ccc6[nH]ccc6c5)nc43)CC2)c1
active: Potency [1] 5.9 µM | Potency [2] 6.62 µM | Potency [3] 5900 nM | Potency [17] 9.35 µM | Potency [4] 13.2 µM | Potency [6] 23.5 µM | Potency [7] 5.26 µM | Potency [8] 1.66 µM | Potency [9] 935 nM | Potency [18] 3.32 µM | Potency [10] 1.48 µM | Potency [11] 11.8 µM | Potency [12] 6.62 µM | Potency [13] 14.8 µM | Potency [14] 590 nM | Potency [15] 11.8 µM

CN[C@@H]1C[C@H]2O[C@@](C)([C@H]1OC)n1c3ccccc3c3c4c(c5c6ccccc6n2c5c31)C(=O)N[C@H]4O
active: Potency [1] 1.05 µM | Potency [2] 0.833 µM | Potency [3] 372 nM | Potency [17] 0.0235 µM | Potency [4] 0.264 µM | Potency [5] 93.5 nM | Potency [6] 5.9 µM | Potency [7] 1.05 µM | Potency [8] 0.0833 µM | Potency [9] 148 nM | Potency [18] 0.0469 µM | Potency [19] 148 nM | Potency [10] 0.118 µM | Potency [12] 2.09 µM | Potency [13] 1.05 µM | Potency [14] 264 nM | Potency [15] 0.469 µM

Cc1ccc2nc(NCCN)c3ncc(C)n3c2c1
active: Potency [1] 2.64 µM | Potency [2] 4.18 µM | Potency [3] 8330 nM | Potency [17] 6.62 µM | Potency [4] 1.32 µM | Potency [5] 13200 nM | Potency [6] 4.69 µM | Potency [7] 3.72 µM | Potency [8] 1.87 µM | Potency [9] 2350 nM | Potency [18] 5.26 µM | Potency [19] 4690 nM | Potency [10] 9.35 µM | Potency [11] 2.64 µM | Potency [12] 6.62 µM | Potency [13] 11.8 µM | Potency [14] 3720 nM | Potency [15] 6.62 µM

CCOC(=O)N1CCN([N+]([O-])=NOc2ccc([N+](=O)[O-])cc2[N+](=O)[O-])CC1
active: Potency [1] 2.64 µM | Potency [2] 1.32 µM | Potency [3] 935 nM | Potency [17] 0.526 µM | Potency [4] 1.32 µM | Potency [5] 1180 nM | Potency [6] 6.62 µM | Potency [7] 2.64 µM | Potency [8] 2.64 µM | Potency [9] 418 nM | Potency [18] 2.35 µM | Potency [19] 526 nM | Potency [10] 1.48 µM | Potency [11] 0.743 µM | Potency [12] 13.2 µM | Potency [13] 1.05 µM | Potency [14] 332 nM | Potency [15] 0.833 µM

Cc1cncc2cccc(S(=O)(=O)N3CCCN(C(=O)CN)C[C@@H]3C)c12
inactive: Potency [1] | Potency [16] | Potency [5] | Potency [18] | Potency [12] | Potency [13]
active: Potency [2] 18.7 µM | Potency [4] 1.48 µM | Potency [8] 14.8 µM | Potency [9] 20900 nM | Potency [19] 5900 nM | Potency [11] 20.9 µM | Potency [15] 1.18 µM

Cc1ccc([N+](=O)[O-])cc1S(=O)(=O)N(C)N=Cc1cnc2ccc(Br)cn12
active: Potency [1] 0.0264 µM | Potency [2] 0.0418 µM | Potency [3] 14.8 nM | Potency [4] 0.0187 µM | Potency [5] 8.3 nM | Potency [6] 0.0526 µM | Potency [10] 0.0074 µM | Potency [13] 0.059 µM | Potency [14] 6.6 nM | Potency [15] 0.0235 µM

COc1ccc(C(C)=O)c(O)c1
active: Potency [8] 18.7 µM
inactive: Potency [1] | Potency [2] | Potency [3] | Potency [4] | Potency [5] | viability [6] 112% | Potency [10] | Potency [11] | Potency [12] | Potency [13] | Potency [14]

CC[C@]12C=CCN3CC[C@@]4(c5cc([C@@]6(C(=O)OC)C[C@H]7C[C@@H](C(C)(F)F)CN(Cc8c6[nH]c6ccccc86)C7)c(OC)cc5N(C)[C@H]4[C@@](O)(C(=O)OC)[C@H]1OC(C)=O)[C@@H]32
active: Potency [1] 0.0209 µM | Potency [2] 0.0047 µM | Potency [3] 5.9 nM | Potency [4] 0.0019 µM | Potency [5] 16.6 nM | Potency [6] 0.0093 µM | Potency [7] 1.66 µM | Potency [19] 1 nM | Potency [11] 0.0105 µM | Potency [12] 0.166 µM | Potency [13] 0.0118 µM

CC(C)(C)[N+]([O-])=Cc1ccc(S(=O)(=O)O)cc1S(=O)(=O)O
inactive: Potency [1] | Potency [2] | Potency [16] | Potency [4] | Potency [5] | viability [6] 115% | Potency [8] | Potency [9] | Potency [18] | Potency [12] | Potency [13] | Potency [14]

Source: PubChem BioAssay (NCATS)
